# Results as given in the supplement of paper PMC9135407.
# “And” between values parts separate entries of the source, which are not always exact repeats. Identical values can stand only once. Counter-ions that a name gives are not always drawn. In all, about 5,800 compounds went through this assay and about 620 (11%) showed activity. The full list was thinned out, with actives kept by preference. A number with no mark means an inactive call.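 How the source made its calls: active = score above a cut-off or among the top three wells of a plate; in these data no inactive exceeds 0.85.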
# Tested on: primary human hepatic stellate cells (donor 1)
# Assay: scaled lipid accumulation score (0 = DMSO-like, 1 = nortriptyline-like); higher = stronger HSC inactivation (lipid re-accumulation), active = hit call of the paper
# Conditions: 48 h
# [1] = library stock concentration: 10 mM
# [2] = library stock concentration: 3.33 mM
# [3] = library stock concentration: 1 mM
# [4] = library stock concentration: 5.1 mM
smiles,measurement,setting,value
COc1cccc(C2(O)CCCCC2CN(C)C)c1 (centres undefined) [Tramadol hydrochloride],scaled lipid accumulation score,library stock concentration: 6.7 mM,≤ 0
COc1cccc(C2(O)CCCCC2CN(C)C)c1 (centres undefined) [Tramadol],scaled lipid accumulation score,[1],0.009
COc1cccc(C2(O)CCCCC2CN(C)C)c1 (centres undefined) [Tramadol HCl],scaled lipid accumulation score,library stock concentration: 7.6 mM,≤ 0
COc1ccc(CCN)cc1OC [Homoveratrylamine],scaled lipid accumulation score,[1],0.046
C=CCN1C[C@H](C(=O)N(CCCN(C)C)C(=O)NCC)C[C@@H]2c3cccc4[nH]cc(c34)C[C@H]21 [Cabergoline],scaled lipid accumulation score,library stock concentration: 4.4 mM,0.368
CCN1C[C@]2(COC)CC[C@H](O)[C@@]34C5C[C@@H]6[C@@H](OC)C[C@](O)(C(CC23)C14)C5[C@H]6OC(C)=O (some centres undefined) [Condelphine],scaled lipid accumulation score,,≤ 0
COc1cc2c(c(OC)c1OC)-c1ccc(O)c(=O)cc1[C@@H](N)CC2 [Trimethylcolchicinic acid],scaled lipid accumulation score,,0.074
O=C(NC(COc1ccc2[nH]c(=O)[nH]c2c1)c1ccccc1)c1cccn(Cc2ccc(F)c(F)c2)c1=O (centres undefined),scaled lipid accumulation score,library stock concentration: 80 uM,≤ 0
same,scaled lipid accumulation score,library stock concentration: 400 uM,≤ 0
same,scaled lipid accumulation score,library stock concentration: 2 mM,≤ 0
same,scaled lipid accumulation score,[1],≤ 0
COc1cc([C@@H]2c3cc4c(cc3[C@H](O)[C@H]3COC(=O)[C@H]23)OCO4)cc(OC)c1OC [Podophyllotoxin],scaled lipid accumulation score,,≤ 0
same,scaled lipid accumulation score,[1],0.288
COc1cc([C@@H]2c3cc4c(cc3[C@H](O)[C@H]3COC(=O)[C@H]23)OCO4)cc(OC)c1OC [Podofilox],scaled lipid accumulation score,library stock concentration: 4.8 mM,0.201
same,scaled lipid accumulation score,[1],0.419
C/C=C(\C)C(=O)N[C@@H](c1ccccc1)[C@@H](O)C(=O)O[C@H]1C[C@@]2(O)[C@@H](OC(=O)c3ccccc3)[C@@H]3[C@]4(OC(C)=O)CO[C@@H]4C[C@H](O)[C@@]3(C)C(=O)[C@H](OC(C)=O)C(=C1C)C2(C)C [Cephalomannine],scaled lipid accumulation score,[2],≤ 0
same,scaled lipid accumulation score,[1],≤ 0
O=C(NCCN1CCC2(CC1)C(=O)NCN2c1ccccc1)c1ccc2ccccc2c1,scaled lipid accumulation score,[3],≤ 0
O=C(CCCN1CCC2(CC1)C(=O)NCN2c1ccccc1)c1ccc(F)cc1 [Spiperone] [listing 1 of 2 here],scaled lipid accumulation score,[4],0.939 (active)
O=C(CCCN1CCC2(CC1)C(=O)NCN2c1ccccc1)c1ccc(F)cc1 [Spiperone hydrochloride],scaled lipid accumulation score,[1],0.74 and 0.784
O=C(CCCN1CCC2(CC1)C(=O)NCN2c1ccccc1)c1ccc(F)cc1 [Spiperone] [listing 2 of 2 here],scaled lipid accumulation score,,0.119
same,scaled lipid accumulation score,[4],0.399
same,scaled lipid accumulation score,[1],≤ 0
O=C(CCCN1CCC2(CC1)C(=O)N(Cc1cccc(F)c1)CN2c1ccccc1)c1ccc(F)cc1.O=C(O)/C=C\C(=O)O [3'-Fluorobenzylspiperone maleate],scaled lipid accumulation score,[1],0.967 (active)
CC(N)c1cccc(Cl)c1Cl (centres undefined),scaled lipid accumulation score,[1],0.208
O=C(O)c1ccc2[nH]cc(CCCCN3CC=C(c4ccccc4)CC3)c2c1 [Carmoxirole hydrochloride],scaled lipid accumulation score,[1],0.073
CN1C2CC(O)CC1C1OC12 (centres undefined) [Scopine],scaled lipid accumulation score,[2],≤ 0
same,scaled lipid accumulation score,[1],≤ 0
CCCCCCCCCCCCCCCC(=O)OCC(COP(=O)([O-])OCC[N+](C)(C)C)OC(C)=O (centres undefined),scaled lipid accumulation score,[3],0.014
C=C(C)[C@@H]1[C@H]2OC(=O)[C@@H]1[C@]1(O)C[C@H]3O[C@]34C(=O)O[C@H]2[C@]14C.CC(C)(O)[C@@H]1[C@H]2OC(=O)[C@@H]1[C@]1(O)C[C@H]3O[C@]34C(=O)O[C@H]2[C@]14C [Picrotin - Picrotoxinin],scaled lipid accumulation score,[1],≤ 0
c1cncc(C2=NCCC2)c1 [Myosmine],scaled lipid accumulation score,,≤ 0
CC(=O)OCC1=C(C(=O)[O-])N2C(=O)[C@@H](NC(=O)CCC[C@@H](N)C(=O)[O-])[C@H]2SC1.[Zn+2] [Cephalosporin C zinc salt],scaled lipid accumulation score,[1],0.329
COc1cc2c3cc1Oc1c(OC)c(OC)cc4c1[C@@H](Cc1cccc(c1)Oc1ccc(c(O)c1)C[C@@H]3N(C)CC2)N(C)CC4 [Berbamine hydrochloride],scaled lipid accumulation score,[1],≤ 0
COc1ccc(C[C@H]2NC[C@H](O)[C@H]2OC(C)=O)cc1 [Anisomycin] [listing 1 of 3 here],scaled lipid accumulation score,[1],1.39 (active)
COc1ccc(C[C@H]2NC[C@H](O)[C@H]2OC(C)=O)cc1 [Anisomycin] [listing 2 of 3 here],scaled lipid accumulation score,[1],0.806
COc1ccc(C[C@@H]2NC[C@@H](O)[C@@H]2OC(C)=O)cc1 [Anisomycin],scaled lipid accumulation score,library stock concentration: 18.8 mM,0.899 (active)
COc1ccc(C[C@H]2NC[C@H](O)[C@H]2OC(C)=O)cc1 [Anisomycin] [listing 3 of 3 here],scaled lipid accumulation score,,1.05 (active)
O[C@@H]1CCCC[C@H]1N1CCC(c2ccccc2)CC1 [L(-)-vesamicol hydrochloride],scaled lipid accumulation score,,≤ 0
CC(C)(C)NCC(O)COc1cccc2[nH]c(C#N)cc12 (centres undefined) [Cyanopindolol hemifumarate],scaled lipid accumulation score,[1],0.049
CC(C)[C@@H]1NC(=O)[C@H](C)OC(=O)[C@@H](C(C)C)NC(=O)[C@@H](C(C)C)OC(=O)[C@H](C(C)C)NC(=O)[C@H](C)OC(=O)[C@@H](C(C)C)NC(=O)[C@@H](C(C)C)OC(=O)[C@H](C(C)C)NC(=O)[C@H](C)OC(=O)[C@@H](C(C)C)NC(=O)[C@@H](C(C)C)OC1=O [Valinomycin],scaled lipid accumulation score,library stock concentration: 4.5 mM,0.447
CC1=NN=C(c2ccc(N)cc2)c2cc3c(cc2C1)OCO3,scaled lipid accumulation score,[1],≤ -0.07 and ≤ -0.006
CC[C@H](C)[C@H]1O[C@]2(C=C[C@@H]1C)C[C@@H]1C[C@@H](C/C=C(\C)[C@@H](O[C@H]3C[C@H](OC)[C@@H](O[C@H]4C[C@H](OC)[C@@H](O)[C@H](C)O4)[C@H](C)O3)[C@@H](C)/C=C/C=C3\CO[C@@H]4[C@H](O)C(C)=C[C@@H](C(=O)O1)[C@]34O)O2.CO[C@H]1C[C@H](O[C@H]2[C@H](C)O[C@@H](O[C@@H]3/C(C)=C/C[C@@H]4C[C@@H](C[C@]5(C=C[C@H](C)[C@@H](C(C)C)O5)O4)OC(=O)[C@@H]4C=C(C)[C@@H](O)[C@H]5OC/C(=C\C=C\[C@@H]3C)[C@]54O)C[C@@H]2OC)O[C@@H](C)[C@@H]1O [Abamectin],scaled lipid accumulation score,library stock concentration: 2.3 mM,0.027 and ≤ 0
CC[C@H](C)[C@H]1O[C@]2(C=C[C@@H]1C)C[C@@H]1C[C@@H](C/C=C(\C)[C@@H](O[C@H]3C[C@H](OC)[C@@H](O[C@H]4C[C@H](OC)[C@@H](O)[C@H](C)O4)[C@H](C)O3)[C@@H](C)/C=C/C=C3\CO[C@@H]4[C@H](O)C(C)=C[C@@H](C(=O)O1)[C@]34O)O2.CO[C@H]1C[C@H](O[C@H]2[C@H](C)O[C@@H](O[C@@H]3/C(C)=C/C[C@@H]4C[C@@H](C[C@]5(C=C[C@H](C)[C@@H](C(C)C)O5)O4)OC(=O)[C@@H]4C=C(C)[C@@H](O)[C@H]5OC/C(=C\C=C\[C@@H]3C)[C@]54O)C[C@@H]2OC)O[C@@H](C)[C@@H]1O [Avermectin B1],scaled lipid accumulation score,,≤ 0
CC[C@H](C)[C@H]1O[C@]2(C=C[C@@H]1C)C[C@@H]1C[C@@H](C/C=C(\C)[C@@H](O[C@H]3C[C@H](OC)[C@@H](O[C@H]4C[C@H](OC)[C@@H](O)[C@H](C)O4)[C@H](C)O3)[C@@H](C)/C=C/C=C3\CO[C@@H]4[C@H](O)C(C)=C[C@@H](C(=O)O1)[C@]34O)O2.CO[C@H]1C[C@H](O[C@H]2[C@H](C)O[C@@H](O[C@@H]3/C(C)=C/C[C@@H]4C[C@@H](C[C@]5(C=C[C@H](C)[C@@H](C(C)C)O5)O4)OC(=O)[C@@H]4C=C(C)[C@@H](O)[C@H]5OC/C(=C\C=C\[C@@H]3C)[C@]54O)C[C@@H]2OC)O[C@@H](C)[C@@H]1O [Avermectin b1],scaled lipid accumulation score,[1],≤ 0
O=C1C=CC[C@@H]2[C@H]3CCCN4CCC[C@@H](CN12)[C@@H]34 [Sophocarpine],scaled lipid accumulation score,[2],≤ 0
same,scaled lipid accumulation score,[1],≤ 0
CCCCC/C=C\C/C=C\C/C=C\C/C=C\CCCC(=O)NCCOP(=O)(O)O [Arachidonoyl Ethanolamide Phosphate],scaled lipid accumulation score,[3],≤ 0
"C/C(=C\c1csc(C)n1)[C@@H]1C[C@@H]2O[C@]2(C)CCC[C@H](C)[C@H](O)[C@@H](C)C(=O)C(C)(C)[C@@H](O)CC(=O)O1 [Epothilone B (EPO906, Patupilone)]",scaled lipid accumulation score,[2],≤ 0
same,scaled lipid accumulation score,[1],≤ 0
CCCCC/C=C\C/C=C\C/C=C\C/C=C\CCCC(N)=O [Arachidonamide],scaled lipid accumulation score,[3],≤ -0.021
CCCCC/C=C\C/C=C\C/C=C\C/C=C\CCCC(N)=O [Arachidonoyl amide],scaled lipid accumulation score,[3],≤ 0
COc1cc(C(=O)OC2CC3CCC(C2)N3C)ccc1O (centres undefined) [Fillalbin],scaled lipid accumulation score,,≤ 0
CN1C2CCC1CC(OC(c1ccc(F)cc1)c1ccc(F)cc1)C2.Cl (centres undefined),scaled lipid accumulation score,[1],1.29 (active)
CN1C2CCC1CC(OC(c1ccccc1)c1ccc(Cl)cc1)C2.Cl (centres undefined),scaled lipid accumulation score,[1],1.07 (active)
CN1[C@H]2C[C@H](OC(=O)[C@H](CO)c3ccccc3)C[C@@H]1[C@@H](O)C2 [Anisodamine],scaled lipid accumulation score,[1],0.076
CN1[C@@H]2CC[C@H]1C[C@@H](OC(c1ccccc1)c1ccccc1N)C2 (some centres undefined) [Aminobenztropine],scaled lipid accumulation score,[1],0.656
CN1[C@H]2C[C@H](OC(=O)[C@H](CO)c3ccccc3)C[C@@H]1[C@@H](O)C2,scaled lipid accumulation score,[1],≤ 0
CN1[C@@H]2CC[C@H]1C[C@@H](OC1c3ccccc3CCc3ccccc31)C2 [Deptropine citrate],scaled lipid accumulation score,,0.266
CC(C)(C)OC(=O)NC1[C@H]2CNC[C@@H]12 (some centres undefined),scaled lipid accumulation score,[1],≤ -0.033
